Data published in PubChem BioAssay AID1240 (Sanford-Burnham Center for Chemical Genomics, 2008).
Out of some 50,000 compounds screened, about 800 (1.6%) showed an effect of 50% or more. This excerpt belongs to a sample that is enriched for strong results.

The compounds below were run against Bcl-2-like protein 10 (Homo sapiens) (UniProt Q9HD36) (assay: Phenotype converters, Bcl-B/TR3 peptide binding displacement, primary biochemical FP (AID 1240;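 also: 0% = Bcl-B with tracer peptide and DMSO and 100% = tracer peptide lacking Bcl-B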)). Conditions: GST-Bcl-B / FITC-TR3 peptide fluorescence polarization; stronger effect = higher value; compound at 3.75 mg/L.
Chain of Bcl-2-like protein 10 (Homo sapiens) (Q9HD36 whole entry, looked up): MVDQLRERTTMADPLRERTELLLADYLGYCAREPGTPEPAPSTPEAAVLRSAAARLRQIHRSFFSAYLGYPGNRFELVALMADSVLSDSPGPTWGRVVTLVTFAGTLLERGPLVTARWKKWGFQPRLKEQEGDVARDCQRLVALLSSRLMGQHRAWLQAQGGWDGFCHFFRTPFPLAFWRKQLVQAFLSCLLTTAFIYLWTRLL

Row | SMILES | displacement [%]
1 | COc1cccc(OCCCCS)c1 | 10
2 | Cc1cccc(NC(=O)c2c(NC(=O)C(C)(C)C)sc3c2CCC3)c1 | -2.3
3 | CCc1ccc(OCC(=O)Nc2ccc(O)c(-c3nc4cc(C)ccc4o3)c2)cc1 | 7.4
4 | COC(=O)C1=C(C)N(c2ccccc2)C(=O)/C1=C\c1ccc(C(=O)OC)cc1 | 130
5 | O=C1CS/C(=N/N=C/c2ccc(-c3ccc([N+](=O)[O-])cc3)o2)N1 | 41.1
6 | CCOC(=O)C1=C(O)/C(=C/c2ccc(Cl)cc2)SC1=Nc1ccc([N+](=O)[O-])cc1 | -7.6
7 | CCOC(=O)C1=C(C)N=c2s/c(=C\c3cc4c(cc3Cl)OCO4)c(=O)n2C1c1cccs1 (stereo not drawn) | -8.9
8 | CC1=NN(C(=O)c2cccnc2)C(O)(c2ccccc2)C1 (stereo not drawn) | -6.3
9 | COc1ccc(-c2cc(C(=O)OC(C)C)c3cc(Br)ccc3n2)cc1 | -3.9
10 | CN(C)c1ccc(C2/C(=C(\O)c3ccc(F)cc3)C(=O)C(=O)N2CCCCCC(=O)O)cc1 (stereo not drawn) | 9.1
11 | COc1cccc2cc(-c3nc(-c4ccc(C)c(C)c4)cs3)c(=O)oc12 | 80.5
12 | COC(=O)c1cccc(S(=O)(=O)N2CCOCC2)c1 | -16
13 | O=c1c2ccccc2nc(/C=C/c2ccc3c(c2)OCO3)n1-c1cccc2ccccc12 | 78.1
14 | COc1ccc(C(=O)Oc2ccc(/C=C3\SC(N)=NC3=O)cc2)cc1 | 10.1
15 | O=c1/c(=C\c2ccccc2OCc2cccc3ccccc23)sc2nc3ccccc3n12 | 104
16 | Cc1ccc(OCC(=O)O/N=C(\N)c2ccncc2)c(C)c1 | 2.5
17 | COc1cc(/C=c2\sc3nc4ccccc4n3c2=O)cc(Cl)c1OCCOc1ccc(Br)cc1 | -2.9
18 | Cc1ccc(N2C(=O)/C(=C/c3cc(C)n(C)c3C)C(=O)NC2=S)cc1 | 97
19 | O=C1OC(c2ccc(Br)cc2)=C/C1=C\C=C\c1ccccc1 | -8.3
20 | Cc1nn(-c2ccccc2)c2sc(C(=O)N/N=C/c3cc4c(cc3[N+](=O)[O-])OCO4)cc12 | -1.4
21 | O=C1/C(=C/c2ccc(Cl)cc2Cl)SC(=S)N1C1CCS(=O)(=O)C1 (stereo not drawn) | 7.1
22 | CCOc1ccc(C=Nc2ccc3c(c2)nc(C)n3C)cc1 | 6.5
23 | N#Cc1c(NCc2ccccc2)ncc2c1Nc1ccccc1C2 | 112
24 | CCOc1ccc(/C=C2\C(=O)NC(C)=C2C(=O)OC)cc1 | 10.8
25 | COc1ccccc1-n1c(O)c(C=Nc2ccccc2Cl)c(=O)[nH]c1=O | 1.2
26 | Cn1c2c(c(=O)n(C)c1=O)C(c1ccc(Br)cc1)C1=C(N2)c2ccccc2C1=O (stereo not drawn) | -10.4
27 | O=C(NCC1CCS(=O)(=O)C1)OC1CCCCC1 (stereo not drawn) | 2

Row | SMILES | displacement [%]
28 | O=C(COc1ccc2ccccc2c1)NCC1CCCO1 (stereo not drawn) | 12.6
29 | COc1cc(/C=C2/SC(=S)NC2=O)ccc1OCc1ccc(I)cc1 | -8.4
30 | O=C(O)CCCCCN1C(=O)C(O)=C(C(=O)/C=C/c2ccccc2)C1c1ccccc1Cl (stereo not drawn) | -7.2
31 | C=CCN1C(=O)/C(=C\c2ccc(-c3ccc(Cl)c(Cl)c3)o2)SC1=S | 50.1
32 | COc1ccccc1C=C1C(=O)c2ccccc2C1=O | 11.5
33 | COc1ccc(C2=C/C(=C\c3ccc(OC)c([N+](=O)[O-])c3)C(=O)O2)cc1 | 2.7
34 | COc1cc2ccccc2cc1C(=O)Nc1cccc(-c2nc3cc(C)cc(C)c3o2)c1C | 26.5
35 | Cc1ccc2nc(-c3ccc(OC(=O)c4ccccc4F)cc3)sc2c1 | 76.4
36 | Cc1ccsc1/C=C(/C#N)c1nc(-c2ccc(-c3ccccc3)cc2)cs1 | 3.1
37 | N/C(=N\OC(=O)c1ccc(Cl)c([N+](=O)[O-])c1)c1ccccc1Cl | 1.1
38 | Cc1cc(Cl)ccc1OCC(O)CN1C(C)CCCC1C (stereo not drawn) | 0.8
39 | COc1ccc(S(=O)(=O)N2CCN(C3CC4CCC3C4)CC2)cc1 (stereo not drawn) | -1.9
40 | C=CCNC(=O)CN(c1ccc(OC)cc1OC)S(=O)(=O)c1ccc(C)cc1 | 8.5
41 | O=C(/C=C/c1ccc(F)cc1)c1nc2ccccc2s1 | -6
42 | CC(=O)N(Cc1ccc2c(c1)OCO2)C1CC(=O)N(c2cccc(Cl)c2)C1=O (stereo not drawn) | 16
43 | Cc1ccc(N2C(=O)c3ccc(C(=O)O)cc3C2=O)c(C)c1 | 1.6
44 | CCn1c2c(c3cc(C4CCCCC4)ccc31)CCCC2O (stereo not drawn) | 2.5
45 | COc1cc(NS(=O)(=O)c2ccc(C)cc2)cc(OC)c1O | 13.5
46 | O=C1c2ccccc2C(=O)C12OC(c1ccc(Br)cc1)C1(C(=O)c3ccccc3C1=O)C2c1ccc(F)cc1 (stereo not drawn) | 2.6
47 | NS(=O)(=O)c1ccc(N/C=C/C(=O)c2ccco2)cc1 | 74.8
48 | CCOc1cc(/C=C2\SC(=S)N(CC(C)C)C2=O)ccc1O | 15.9
49 | C#CCOC(=O)/C(=C/c1ccc(F)cc1)NC(C)=O | -8.4
50 | Cn1c(=O)c(C2=NS(=O)(=O)c3ccccc3N2)c(O)c2ccccc21 | 2.1
51 | COc1ccc(CN2CCN(C3CCC(c4ccccc4)CC3)CC2)c(OC)c1OC (stereo not drawn) | -12
52 | COc1ccc(Br)cc1/C=C/C(=O)Nc1nc2ccc(C)cc2s1 | -22.6
53 | CN(C)/C=C/C=C/C(=O)c1ccc(/C=C/C=C/N(C)C)o1 | 36.1
